In PubChem BioAssay (Tox21):
Results filed as inconclusive are left out. Values without a mark were called inactive. Active and inactive are the calls of the source. The call rests on the fitted dose curve; in most records, active means well fitted activation curve with a large enough effect in the repeat runs; inconclusive means weak or mixed curves; inactive means flat fitted curve, though single readings scatter.

Test: A CellTox Green Cytotoxicity Assay to monitor cytotoxicity in HepG2 cells - 8 hour (AID 1224890); further: nearly all actives have a fitted effect of over 45% in size
Details: CellTox Green fluorescence; series mostly up to 76.8 µM; cytotoxicity increase: at the top concentration
From the text: National Center for Advancing Translational Sciences [NCATS]
NIH Chemical Genomics Center [NCGC]
U.S. Environmental Protection Agency [EPA]
National Institutes of Environmental Health Sciences [NIEHS]
National Toxicology Program [NTP]
Cell-based models are critical for drug discovery. Determining the natural cytotoxic effects resulting from test compounds is an essential research activity. A CellTox Green Cytotoxicity Assay to monitor cytotoxicity in real time of continues cell culture during 40 hours of the compound treatment was used to screen Tox21 10K library compounds in HepG2 cells. CellTox Green Cytotoxicity Assay is a nonlytic, homogeneous, biofluorescent method to measure cytotoxicity in cell culture after experimental manipulation. The assay system uses a proprietary asymmetric cyanine dye that is excluded from viable cells but preferentially stains the dead cell's DNA. […] Viable cells produce no appreciable increases in fluorescence. Therefore, the fluorescence signal produced by the binding interaction with dead cell DNA is proportional to cytotoxicity.
The mixture of HepG2 cell suspension and reagents were dispensed at 600cells/6 ul/well in 1536-well tissue culture treated black solid bottom plates using a Multidrop dispenser. After the assay plates were incubated at a 37 C/5% CO2 incubator for 5 hours, 23 nL of compounds dissolved in DMSO, positive and negative controls was transferred to the assay plate by a pintool work station. The plates were incubated at 37 C for 40 hours. The fluorescence intensity were measured at 0h, 8h, 16h, 24h, 32h and 40h time points using ViewLux plate reader during compound treatment.
On the % scale 0 is the no-effect control and ±100 the full control effect; potency means the concentration at half of the fitted maximal effect.

Row | SMILES | cytotoxicity increase | Potency
1 | COc1cccc(O)c1 | 0% | 
2 | C=C(C)CCCC | 0.37% | 
3 | CCCC(CC)CCCCCCCN (stereo not given) | 3.47% | 
4 | C[C@@]12C(=O)OC(=O)[C@]1(C)C1CCC2O1 |  | 23.9 µM (active)
5 | Cc1cn[nH]c1 | 2.04% [at 35.3 µM] | 
6 | CN(C)CCN1CCOCC1 | -11.4% | 
7 | O=C1OC(=O)c2cccc3cccc1c23 | -1.41% | 
8 | CC(=O)OC(OC(C)=O)c1ccc([N+](=O)[O-])o1 | 0.1% | 
9 | Clc1cc(Cl)c(-c2c(Cl)c(Cl)cc(Cl)c2Cl)cc1Cl | -12.3% [at 35.3 µM] | 
10 | OCCCc1cccnc1 | -14.8% | 
11 | CCC1(c2cnc[nH]2)Cc2ccccc2C1 | -0.849% [at 35.3 µM] | 
12 | CCCCCCCCCCc1ccccc1 | 1.58% | 
13 | CCCCCCCC/C=C/CCCOC(C)=O | 2.75% | 
14 | CC(O)C#CC(C)O (stereo not given) | 0.175% | 
15 | COc1ccc(C#N)cc1 | 2.66% | 
16 | CCCCCCS | -0.183% | 
17 | Cc1nc(Nc2ncc(C(=O)Nc3c(C)cccc3Cl)s2)cc(N2CCN(CCO)CC2)n1 | 1.89% [at 35.3 µM] | 
18 | CC(C)(c1cc(Br)c(O)c(Br)c1)c1cc(Br)c(O)c(Br)c1 |  | inactive
19 | C=C[C@](C)(O)CC[C@@H]1[C@@]2(C)CCCC(C)(C)[C@@H]2CC[C@@]1(C)O |  | 54.9 µM (active)
20 | Oc1c(Br)cc(Br)c2cccnc12 | 4.02% [at 35.3 µM] | 

Row | SMILES | cytotoxicity increase | Potency
21 | CCc1c(C(=O)O)c(=O)cnn1-c1ccc(Cl)cc1 | -1.95% | 
22 | CC(NCCC(c1ccccc1)c1ccccc1)c1ccccc1 (stereo not given) |  | 23.9 µM (active)
23 | CCc1ccc(C)nc1 | -16.2% | 
24 | CCCCCCCCCCCCCCCCCO | 1.25% [at 15.8 µM] | 
25 | C/C=C/C(=O)Oc1c(CCCCCC(C)C)cc([N+](=O)[O-])cc1[N+](=O)[O-] | 12.7% | 
26 | Cc1cccc(C)c1NC(=O)CN1CCN(CCCC(c2ccc(F)cc2)c2ccc(F)cc2)CC1 |  | 16.9 µM (active)
27 | CC1CCCCC1 | -0.786% | 
28 | CC(C)c1cccc(C(C)C)c1N1C(=O)c2ccc(O)cc2C1=O |  | 38.9 µM (active)
29 | COc1ccccc1C=O | 15.1% | 
30 | CC1CNCC(C)O1 (stereo not given) | -0.563% | 
31 | [O]=[Zr] | -1.05% | 
32 | CCCC(C)CCC(C)=O (stereo not given) | 9.54% | 
33 | CCCCNc1c(C(=O)OCC)c(C)nc2c1cnn2CC | 20.8% [at 35.3 µM] | 
34 | C=CCCCCCCC=C | -1.27% | 
35 | O[C@@H](c1cc(C(F)(F)F)nc2c(C(F)(F)F)cccc12)[C@H]1CCCCN1 |  | 26.8 µM (active)
36 | CC(=O)c1ccccc1N | -3.34% | 
37 | O=Cc1ccc(F)cc1 | -0.616% | 
38 | CC1=CCC(=O)O1 | 1.41% | 
39 | CCC(C)(C)c1cc(O)c(C(C)(C)CC)cc1O | 7.42% | 
40 | Clc1ccc(C(Cn2ccnc2)OCc2ccsc2Cl)c(Cl)c1 (stereo not given) | 17.9% [at 35.3 µM] | 
